Measured values as given in PubChem BioAssay (NCATS).
Results filed as inconclusive are left out. Active and inactive are the calls of the source. Calls follow the shape of the dose curve; as a rule, active = well fitted cell-killing curve with a large enough effect; inconclusive = small, poorly fitted or top-dose-only effect; inactive = flat fitted curve, though single readings scatter.

Assay: Cell Viability - LYMP2-010 (AID 981); also: nearly all actives have a fitted effect of over 55% in size
Conditions: LYMP2-010 lymphoblastoid cell viability, qHTS; series mostly up to 92.2 µM
From the text: NIH Chemical Genomics Center [NCGC]
NIH Molecular Libraries Screening Centers Network [MLSCN]
National Institutes of Environmental Health Sciences [NIEHS]
National Toxicology Program [NTP]
We have developed a 1536-well cell-based assay for quantitative high throughput screening (qHTS) against a number of cell lines to determine in vitro cytotoxicity of small molecules. This particular assay uses a human lymphoblastoid cell line (LYMP2-010) purchased from Coriell Institute for Medical Research.
NCGC Assay Protocol Summary:
The CellTiter-Glo luminescent cell viability assay (Promega) is a homogeneous method to measure the number of viable cells in culture. The end point readout of this assay is based on quantitation of intracellular ATP, an indicator of metabolic activity, using the luciferase reaction. Luciferase catalyzes the oxidation of beetle Luciferin to oxyluciferin and light in the presence of ATP. The luminescent signal is proportional to amount of ATP present.
Using the CellTiter-Glo luminescent cell viability assay, the amount of cellular ATP was measured in the lymphoblastoid cell line with complete culture medium following compound treatment for 24 hours. The assay was performed in opaque white Kalypsys 1536-well plates. In the screen, tetraoctylammonium bromide was used as positive control. Library compounds were measured for their ability to cause acute toxicity in the cell line, as reflected by a decrease in intracellular ATP levels, in a concentration-dependent manner. […] AC50 values were determined from concentration-response data modeled with the standard Hill equation.
qHTS protocol for CellTiter Glo lymphoblastoid cellular assay
[Step] [Parameter] [Value] [Description]
1. Reagent; 5 uL; 2500 lymphoblastoid cells/well
2. Time; 5 hr; 37 C incubation
4. Controls; 23 nL; Tetraoctylammonium bromide 6.4pM to 92 uM
5. Time; 24 hr; 37 C incubation
6. Reagent; 5 uL; CellTiter Glo reagent
7. Time; 30 min; Room Temperature
8. Detection; Luminescence; Viewlux plate reader
Keywords: cell viability, cytotoxicity, lymphoblastoid cell line, luminescence, NTPHTS, NTPHTS_NCGC, NIEHS, DSSTox, MLSMR, MLSCN, NIH Roadmap, qHTS, NCGC
Potency is read from the fitted curve at half-maximal effect.

Structure (SMILES) | Potency
Clc1ccc(C(c2ccc(Cl)cc2)C(Cl)Cl)cc1 | inactive
CC/C(=C(\c1ccccc1)c1ccc(OCCN(C)C)cc1)c1ccc(O)cc1 | 50.1 µM (active)
O=[N+]([O-])c1cc(C(F)(F)F)cc([N+](=O)[O-])c1Cl | 31.6 µM (active)
CCCCCCCCn1sccc1=O | 2.51 µM (active)
c1ccc2cc3c(cc2c1)-c1cccc2cccc-3c12 | inactive
O=C(CCl)c1ccccc1 | 7.94 µM (active)
C=CC(=O)OCC(CO)(COC(=O)C=C)COC(=O)C=C | 3.98 µM (active)
OC(c1ccc(Cl)cc1)(c1ccc(Cl)cc1)C(Cl)(Cl)Cl | inactive
C#CCO | inactive
N#CSCSC#N | 3.98 µM (active)
[CH3][Hg][Cl] | 1.58 µM (active)
CN(C)c1ccc(N=O)cc1 | 0.631 µM (active)
O=C(O)C1C(C(=O)O)C2(Cl)C(Cl)=C(Cl)C1(Cl)C2(Cl)Cl (stereo not drawn) | inactive
C[C@@H]1CC[C@@]2(OC1)O[C@H]1[C@@H](O)[C@H]3[C@@H]4CC[C@H]5C[C@@H](O[C@@H]6O[C@H](CO)[C@H](O[C@@H]7O[C@H](CO)[C@@H](O)[C@H](O[C@@H]8OC[C@@H](O)[C@H](O)[C@H]8O)[C@H]7O[C@@H]7O[C@H](CO)[C@@H](O)[C@H](O[C@@H]8O[C@H](CO)[C@@H](O)[C@H](O)[C@H]8O)[C@H]7O)[C@H](O)[C@H]6O)[C@H](O)C[C@]5(C)[C@H]4CC[C@]3(C)[C@H]1[C@@H]2C | 20 µM (active)
c1cc(OCC2CO2)cc(OCC2CO2)c1 (stereo not drawn) | 31.6 µM (active)
Nc1ccccc1C(=O)OCCc1ccccc1 | inactive
CC(=O)[O-].CC(=O)[O-].O.O.[Cd+2] | 39.8 µM (active)
CC(C)CC(C)Nc1ccc(Nc2ccccc2)cc1 (stereo not drawn) | 39.8 µM (active)
[Cd+2].[Cl-].[Cl-] | 50.1 µM (active)
ClC1=C(Cl)C(Cl)(Cl)C(Cl)=C1Cl | 5.01 µM (active)
O=Nc1ccc(Nc2ccccc2)cc1 | 5.01 µM (active)
O=[N+]([O-])C(Br)Br | 7.94 µM (active)
FC(F)(F)c1ccc(Cl)cc1 | inactive
